# High-throughput results as filed in PubChem BioAssay.
# MITF inh – inhibitors of human MITF | inhibition, % at 2.6 µM | actives 0.91% (n = 650,000) | AlphaScreen MITF homodimerization, bead proximity signal | O75030; in the data active means inhibition above about 50%
# Target sequence (O75030 whole entry, looked up): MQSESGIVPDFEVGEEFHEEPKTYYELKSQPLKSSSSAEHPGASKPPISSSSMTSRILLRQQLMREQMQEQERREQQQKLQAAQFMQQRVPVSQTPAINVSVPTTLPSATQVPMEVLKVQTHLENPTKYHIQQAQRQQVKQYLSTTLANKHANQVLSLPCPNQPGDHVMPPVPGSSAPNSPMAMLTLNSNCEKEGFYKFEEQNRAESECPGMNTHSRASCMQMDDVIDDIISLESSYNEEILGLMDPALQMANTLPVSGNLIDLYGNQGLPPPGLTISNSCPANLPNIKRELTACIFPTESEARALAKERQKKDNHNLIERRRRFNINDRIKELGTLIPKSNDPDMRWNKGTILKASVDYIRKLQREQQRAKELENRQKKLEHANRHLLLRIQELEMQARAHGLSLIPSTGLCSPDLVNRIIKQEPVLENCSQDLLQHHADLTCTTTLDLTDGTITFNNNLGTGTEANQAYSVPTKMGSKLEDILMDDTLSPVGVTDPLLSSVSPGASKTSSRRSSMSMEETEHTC
# FBW7 activator – human FBW7 E3 ligase activation, primary screen | Q969H0 | AlphaScreen FBW7–phospho-cyclin E peptide binding, activator screen | normalized activity (activation), % at 26.1 µM | actives 0.13% (n = 650,000) | AID 1259310; in the data active means normalized activity above about 1.9%;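 further: purified mutant Fbw7 with reduced substrate affinity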
# TEAD-YAP block – TEAD-YAP interaction inhibition; HEK-TIYL cells, TEAD-Gal4/YAP UAS-luciferase luminescence; inhibition, % at 9.12 µM; actives 1.4% (n = 640,000); in the data active means inhibition above about 32%
# GPR151 activ – activates the human receptor GPR151. Q8TDV0. PathHunter beta-arrestin GPR151 cells, luminescence. activation, % at 11.2 µM. AID 1508602. actives 1% (n = 650,000); in the data active means activation above about 4.9%
# A number is an active result; i = inactive. Sampled rows, rich in hits. Any-hit rate of the full collection: about 3.5%.
SMILES,MITF inh,FBW7 activator,TEAD-YAP block,GPR151 activ
Cc1cc2nc(-c3ccc[nH]c3=O)[nH]c2cc1C,i,i,86,i
CC(=O)C(Cc1ccccc1)NC(=O)COc1cccc(C#N)c1 (centres undefined),i,i,i,i
CCOc1ccc(-c2cc(=O)n(CC(=O)NCc3cccs3)cn2)cc1,i,i,44,i
CCn1c2ccccc2c2cc(CN3CCN(S(=O)(=O)c4ccc(F)cc4)CC3)ccc21,i,i,i,i
CC1CC(C)CN(c2ncnc3c2cnn3-c2ccc(Cl)cc2)C1 (centres undefined),i,i,34,i
COc1ccc(/C(C#N)=C/c2ccc3c(c2)OCO3)cc1OC,i,i,37,i
COc1ccc(NC(C)=O)cc1NC(=O)CSc1ccc(Br)cc1C,i,i,i,i
COc1ccc(C(=O)Nc2ncc(Cc3ccc(F)cc3)s2)cc1OC,i,i,54.8,i
CC(C)(C)c1ccc(OCC(=O)Nc2nccs2)cc1,i,i,74,i
Cc1cncc2cccc(NC3CCNC3)c12 (centres undefined),i,i,68.8,i
Cc1ccc2occ(/C=C/C(=O)c3ccc(O)cc3)c(=O)c2c1,i,i,i,i
O=S(=O)(NC1CCCC1)c1cccc(-c2nnc(-c3ccccc3)o2)c1,i,i,33,i
CC(=O)OCC1=C(C(=O)O)N2C(=O)C(NC(=O)c3cccc(F)c3)C2SC1 (centres undefined),i,i,i,i
O=C(Nc1cc(-c2nc3ncccc3o2)ccc1Cl)c1cccc2ccccc12,i,i,i,i
COc1ccc(C2NC(=O)NC(C)=C2C(=O)Nc2ccccc2C)cc1OC (centres undefined),i,i,i,i
Cc1ccc(S(=O)(=O)Nc2ccccc2C(=O)Nc2nc(-c3ccccc3)cs2)cc1,i,i,34,i
Cc1cc(CN(C)Cc2c(C(=O)N3CCCCCCC3)nc3sccn23)on1,i,i,i,i
COC(=O)C1=CN(Cc2ccc(F)cc2)C=C(C(=O)OC)C1c1ccccc1OC(C)C,i,5.0,i,i
O=C(O)C/C(=C\c1ccc(N2CCOCC2)cc1)c1nc2ccccc2s1,i,i,75,i
COc1ccc(CN2CCSCC2)c(OC)c1,i,i,i,i
O=C1CCCN1CCCNc1nc(Nc2cnccn2)nc2c1ncn2-c1ccsc1,i,i,75,i
Cc1cc(=O)c2cc([N+](=O)[O-])ccc2[nH]1,i,i,i,i
O=C(Nc1nccs1)c1cc2ccccc2o1,i,i,58,i
COc1ccc(S(=O)(=O)Nc2cc3c4c(oc3c3ccccc23)CCCC4=O)cc1,i,i,56,i
C/C(=N\NC(=O)c1cc(C(C)C)[nH]n1)c1ccncc1,i,i,i,i
SMILES,MITF inh,FBW7 activator,TEAD-YAP block,GPR151 activ
CCOC(=O)Cn1nnnc1CN(Cc1ccco1)Cc1cc2cccc(C)c2[nH]c1=O,i,i,i,i
CCOc1cccc(C2CC(c3cccc(OC)c3)=NC(c3cccc(Cl)c3)N2)c1O (centres undefined),i,i,i,i
COc1ccc(C(=O)NC(c2ccccc2OC)c2cc(Cl)c3cccnc3c2O)cc1 (centres undefined),i,i,i,i
CCCNc1nc(Nc2nc3ccccc3n2C)nc2c1ncn2-c1ccccc1,i,i,54.6,i
COc1cc(/C=C2/C(=N)N3OC(C)=CC3=NC2=O)ccc1OCCSc1ccccc1,i,i,i,i
CC(=O)NC(CC(C)C)C(=O)NC(Cc1ccccc1)C(N)=O (centres undefined),i,2.5,i,i
CN1C(=O)C(=Cc2ccc(OCc3cccc(C(=O)O)c3)cc2)C(=O)N(C)C1=O,i,i,42.7,i
Cc1[nH]c2ccc(-c3nnc(SCC(=O)Nc4cccc([N+](=O)[O-])c4)n3-c3ccccc3)cc2c1C,i,2.4,i,i
COc1ccccc1OCC(=O)Oc1ccccc1[N+](=O)[O-],i,i,i,i
CCOc1cc([N+](=O)[O-])cc(/C=N/NC(=O)COc2c(C)ccc(C)c2C)c1O,i,i,i,i
COc1ccc(C(=O)Nc2nc3c(cc4c5c(cccc53)CC4)s2)cc1OC,i,2.0,i,i
CC[n+]1c(/C=C2\Sc3oc4ccccc4c3N2C)ccc2cc(C)ccc21,i,i,43.7,i
CC(=O)N1CCC(C(=O)NCc2ccc(-n3cccn3)cc2)CC1,i,i,i,i
O=C(O)c1cccc2c1NC(c1ccc(Br)cc1)C1CC=CC21 (centres undefined),i,i,i,i
CC(C)(C)c1ccc(/C=N\NC(=O)c2ccccn2)cc1,i,i,35,i
CCN(CC)Cc1cc(Cl)c2cccnc2c1O,55.4,i,73.6,i
CCN1CCN(c2ncn(-c3ccc(Nc4nccc(-c5cc(N6CCOCC6)cc(C(F)(F)F)c5)n4)cc3)n2)CC1,i,i,i,i
Cc1ccc(-c2c(N3CCN(c4ccccc4F)CC3)c(=O)c2=O)cc1,i,i,i,i
COc1ccc(-c2nc3ccc(C(=O)NCc4cccnc4)cc3nc2-c2ccc(OC)cc2)cc1,i,i,45,i
CCOC(=O)C(=Cc1cc(OC)c(OC)cc1Br)C(=O)OCC,i,i,42,i
Cc1cc(C)n(-c2ccc(C(=O)OCC(=O)c3cc(C)n(Cc4ccco4)c3C)cc2)n1,i,i,i,i
COc1ccc(CCNC(=O)c2[nH]c(C)c(C(C)=O)c2C)cc1OC,i,i,i,i
COc1cccc(C2c3[nH]c4ccccc4c3CCN2C(=O)c2ccncc2)c1OC (centres undefined),i,i,i,i
Oc1ccc(/C=N/Nc2nn[nH]n2)cc1O,52,i,i,i
COc1cc(NC(=O)c2cccc(Cl)n2)cc(OC)c1OC,i,i,i,i
SMILES,MITF inh,FBW7 activator,TEAD-YAP block,GPR151 activ
Fc1cc(-c2ccnc(Nc3ccc(-n4cnc(C(F)(F)F)n4)cc3)n2)cc(N2CCNCC2)c1,i,i,39.1,i
CCCN1CCN(c2ncnc3sc(C(=O)OCC)c(C)c23)CC1,i,i,i,i
COc1cccc(C2=CC(c3ccccc3C)n3nnnc3N2)c1 (centres undefined),i,i,44.4,i
CNc1ccccc1C(=O)OCC(=O)c1c(C)[nH]c2ccccc12,i,i,i,i
COc1ccc(OC)c(NC(=O)c2c(NCc3ccc(C)o3)sc3c2CCCC3)c1,i,i,i,i
COc1ccnc(N2CCC(Oc3ccc(-c4ccc(N(C)C)nc4)cc3)CC2)n1,i,i,61,i
CC1CCC(C(C)C)C(OP(=O)(c2ccc(N(C)C)cc2)C(Nc2ccccc2)c2cccnc2)C1 (centres undefined),i,i,i,i
CCN1C(=O)C2(OCCO2)c2ccccc21,i,i,i,i
COc1cccc(CNC(=O)Nc2nc3ccc(-c4cn[nH]c4)cc3s2)c1,i,i,96.4,i
COc1ccc2c(c1)CC(c1nc3c(OCCN(C)C)cc(-c4cn[nH]c4)cc3s1)CO2 (centres undefined),i,i,73,i
COc1cc(C(=O)Nc2cccnc2)ccc1OCc1c(Cl)cccc1Cl,i,i,39,i
CN1/C(=C/C(=O)c2ccco2)C(C)(C)c2ccccc21,i,i,35.0,i
Cc1ccc(Nc2nnc(Sc3nnnn3-c3ccccc3)s2)cc1,i,i,53.0,i
